According to PubChem BioAssay (NCATS):
For part of these data: Entries with a potency or affinity are not part of this list. Active and inactive are the calls of the source. The rule behind the calls is not given here. Square brackets hold non-standard residues; d marks the D form. Peptide text beside a SMILES is read from it. * marks the point of attachment. Sta = CC(C)C[C@H](N)[C@@H](O)CC(=O)O; Isovaleryl = CC(C)CC(=O)*

Columns and labels:
[1] = Ebola virus entry assay, green fluorescence channel
[2] = Ebola virus entry assay, blue channel fluorescence
[3] = Ebola virus entry assay, ratio channel
[4] = Ebola virus entry assay, green channel fluorescence
[5] = Ebola virus entry assay, reporter ratio channel; Channel type: primary
[6] = Ebola virus entry assay, blue channel (ratio component)

Measured: efficacy
Throughout, for efficacy: 0% is about no effect.

CC1(C)OC(=O)Nc2ccc(Br)cc21
inactive: [1] -21.5% | [2] | [3] | [4] | [5] | [6]

O=C1OC(c2ccc(O)cc2)(c2ccc(O)cc2)c2ccccc21
inactive: [1] -10.1% | [2] | [3] | [4] | [5] | [6]

CCN[C@@H]1C[C@H](N)[C@@H](OC2OC(CN)=CCC2N)[C@H](O)[C@H]1O[C@H]1OC[C@](C)(O)[C@H](NC)[C@H]1O (stereo partly specified)
inactive: [1] -8.89% | [2] | [3] | [4] | [5] | [6]

CCOC(=O)OC(C)OC1=C(C(=O)Nc2ccccn2)N(C)S(=O)(=O)c2ccccc21 (stereo unspecified)
inactive: [1] 12.4% | [2] | [3] | [4] | [5] | [6]

CC(C)CC(=O)N[C@H](C(=O)N[C@H](C(=O)N[C@@H](CC(C)C)[C@@H](O)CC(=O)N[C@@H](C)C(=O)N[C@@H](CC(C)C)[C@@H](O)CC(=O)O)C(C)C)C(C)C (Isovaleryl-VV[Sta]A[Sta]-OH)
inactive: [1] -12.4% | [2] | [3] | [4] | [5] | [6]

CC1CCc2cc(F)cc3c(=O)c(C(=O)O)cn1c23 (stereo unspecified)
inactive: [1] -9.54% | [2] | [3] | [4] | [5] | [6]

CCc1oc2ccccc2c1C(=O)c1cc(Br)c(O)c(Br)c1
inactive: [1] 16.5% | [2] | [3] | [4] | [5] | [6]

Cc1nnc(C(=O)NC(C)(C)c2nc(C(=O)NCc3ccc(F)cc3)c(O)c(=O)n2C)o1
inactive: [1] -16.5% | [2] | [3] | [4] | [5] | [6]

O=C(O)c1ccc(OCCN2CCCCC2)cc1
inactive: [1] -23.5% | [2] | [3] | [4] | [5] | [6]

N[C@@H](Cc1cc(I)c(O)c(I)c1)C(=O)O
inactive: [1] 29.5% | [2] | [3] | [4] | [5] | [6]

O=C(O)CCc1nc(-c2ccccc2)c(-c2ccccc2)o1
inactive: [1] 18.2% | [2] | [3] | [4] | [5] | [6]

CC(=O)Nc1ccn(C2COC(COC(=O)c3ccccc3)O2)c(=O)n1 (stereo unspecified)
inactive: [1] -16% | [2] | [3] | [4] | [5] | [6]

CCC(=O)Nc1ccc(O)cc1
inactive: [1] -18.3% | [2] | [3] | [4] | [5] | [6]

O=C(Oc1cccc2cccnc12)c1ccccc1
inactive: [1] -27.7% | [2] | [3] | [4] | [5] | [6]

Cc1cc(NC(=O)C2=C(O)c3ccccc3S(=O)(=O)N2C)no1
inactive: [1] -7.71% | [2] | [3] | [4] | [5] | [6]

CCOC(=O)c1cc(=O)c2c(OCC(COc3cccc4oc(C(=O)OCC)cc(=O)c34)OC(=O)[C@@H](N)CCCCN)cccc2o1
inactive: [1] -21.2% | [2] | [3] | [4] | [5] | [6]

CC(=O)CCC(=O)O
inactive: [1] 10.9% | [2] | [3] | [4] | [5] | [6]

CC(O)COc1ccccc1 (stereo unspecified)
inactive: [1] 11.7% | [2] | [3] | [4] | [5] | [6]

CNC(=O)CN(CCN(CCN(CC(=O)[O-])CC(=O)NC)CC(=O)[O-])CC(=O)[O-].O.[Gd+3]
inactive: [1] -24.9% | [2] | [3] | [4] | [5] | [6]

OCC(O)CN1CCN(c2ccccc2)CC1 (stereo unspecified)
inactive: [1] 24.6% | [2] | [3] | [4] | [5] | [6]

CC(=O)OC/C=C(C)/C=C/C=C(C)/C=C/C1=C(C)CCCC1(C)C
inactive: [1] -18.2% | [2] | [3] | [4] | [5] | [6]

O=c1cc(CO)occ1O
inactive: [1] 16.7% | [2] | [3] | [4] | [5] | [6]

CCCc1nc(C)c2c(=O)[nH]c(-c3cc(S(=O)(=O)N4CCN(CC)CC4)ccc3OCC)nn12
inactive: [1] 25.4% | [2] | [3] | [4] | [5] | [6]

CCOC(=O)C(C)(C)Oc1ccc(Cl)cc1
inactive: [1] 22.6% | [2] | [3] | [4] | [5] | [6]

CNc1c2c(nn1C)CCCC2
inactive: [1] -13.1% | [2] | [3] | [4] | [5] | [6]

Cc1cn([C@H]2C[C@H](F)[C@@H](CO)O2)c(=O)[nH]c1=O
inactive: [1] -14.7% | [2] | [3] | [4] | [5] | [6]

CC1(C)OC[C@@H](COC(=O)CCc2ccc(OC[C@@H](O)CNCCNC(=O)N3CCOCC3)cc2)O1
inactive: [1] -15.7% | [2] | [3] | [4] | [5] | [6]

O=c1[nH]c2ccccc2c(=O)n1CCCl
inactive: [1] -18.7% | [2] | [3] | [4] | [5] | [6]

N[C@H](C(=O)O)c1ccc(O)cc1
inactive: [1] 11.9% | [2] | [3] | [4] | [5] | [6]

CC[N+](CC)(CC)CCOC(=O)C(C1CCCC1)C1CCCC1
inactive: [1] 39.4% | [2] | [3] | [4] | [5] | [6]

COC(=O)c1cc(S(N)(=O)=O)ccc1OC
inactive: [1] -31.2% | [2] | [3] | [4] | [5] | [6]

Nc1nc2ncc(CNc3ccc(C(=O)N[C@@H](CCC(=O)O)C(=O)O)cc3)nc2c(=O)[nH]1
inactive: [1] 12.4% | [2] | [3] | [4] | [5] | [6]

COc1ccc(C(Cl)=C(c2ccc(OC)cc2)c2ccc(OC)cc2)cc1
inactive: [1] 25.3% | [2] | [3] | [4] | [5] | [6]

C/C=C/c1ccc(O)c(OC)c1
inactive: [1] 19% | [2] | [3] | [4] | [5] | [6]

CC(C)c1cc2c(cc1S(=O)(=O)O)[C@@]1(C)CCC[C@@](C)(C(=O)O)[C@@H]1CC2
inactive: [1] -15.6% | [2] | [3] | [4] | [5] | [6]

COc1ccc(CCC(C)=O)cc1
inactive: [1] 11.4% | [2] | [3] | [4] | [5] | [6]

NCCNC(=O)c1ccc(Cl)cn1
inactive: [1] -25.1% | [2] | [3] | [4] | [5] | [6]

CN1CC(=O)N2[C@H](c3ccc4c(c3)OCO4)c3[nH]c4ccccc4c3C[C@@H]2C1=O
inactive: [1] 22.3% | [2] | [3] | [4] | [5] | [6]

CCOC(=O)c1cccc(N)c1
inactive: [1] 16.6% | [2] | [3] | [4] | [5] | [6]

Cc1ccc(O)cc1
inactive: [1] -17.7% | [2] | [3] | [4] | [5] | [6]

CCOc1ccccc1C(N)=O
inactive: [1] -14.9% | [2] | [3] | [4] | [5] | [6]

CCN(CC)C(=O)C1CN2CCc3cc(OC)c(OC)cc3C2CC1OC(C)=O (stereo unspecified)
inactive: [1] -20.8% | [2] | [3] | [4] | [5] | [6]

NC(=O)CC[C@@H](N)C(=O)O
inactive: [1] -11.5% | [2] | [3] | [4] | [5] | [6]

COc1ccc2[nH]c(S(=O)Cc3ncc(C)c(OC)c3C)nc2n1 (stereo unspecified)
inactive: [1] 29.9% | [2] | [3] | [4] | [5] | [6]

C[C@@H]1CC[C@@]2(OC1)O[C@H]1C[C@H]3[C@@H]4CC[C@H]5C[C@@H](O)CC[C@]5(C)[C@H]4CC(=O)[C@]3(C)[C@H]1[C@@H]2C
inactive: [1] 21.9% | [2] | [3] | [4] | [5] | [6]

O=C(NN1CCCC1)NS(=O)(=O)c1ccc(Cl)cc1
inactive: [1] -14.3% | [2] | [3] | [4] | [5] | [6]

C1CCN2C[C@@H]3C[C@@H](CN4CCCC[C@@H]34)[C@H]2C1
inactive: [1] 13.4% | [2] | [3] | [4] | [5] | [6]

O=C1c2ccccc2S(=O)(=O)N1CCCCN1CCN(c2ncccn2)CC1
inactive: [1] 29.9% | [2] | [3] | [4] | [5] | [6]

CC(=O)/C=C/C=C1/C2CCC(C2)C1(C)C (stereo unspecified)
inactive: [1] -14.5% | [2] | [3] | [4] | [5] | [6]

O=C(CCCCC(=O)Nc1c(I)cc(I)c(C(=O)O)c1I)Nc1c(I)cc(I)c(C(=O)O)c1I
inactive: [1] 11.5% | [2] | [3] | [4] | [5] | [6]

CCCCOc1ccc(CC(=O)NO)cc1
inactive: [1] -9.53% | [2] | [3] | [4] | [5] | [6]

CC1(C)CO[C@@H](CC(=O)O)CN1
inactive: [1] -12.4% | [2] | [3] | [4] | [5] | [6]

O=C(O)COC(=O)Cc1ccccc1Nc1c(Cl)cccc1Cl
inactive: [1] 31.8% | [2] | [3] | [4] | [5] | [6]

CCCOC(=O)c1ccc(N)cc1
inactive: [1] 7.92% | [2] | [3] | [4] | [5] | [6]

Oc1cccc2[nH]ccc12
inactive: [1] 14.5% | [2] | [3] | [4] | [5] | [6]

c1ccc([C@H]2CN3CCSC3=N2)cc1
inactive: [1] -38.1% | [2] | [3] | [4] | [5] | [6]
